TEAD-YAP inh: TEAD-YAP interaction inhibition. AID 1259422. 640,000 tested, 1.4% active. inhibition, % at 9.12 µM. HEK-TIYL cells, TEAD-Gal4/YAP UAS-luciferase luminescence; in the data active means inhibition above about 32%;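 further: 0% = median of test compound wells and 100% = reference inhibitor wells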
FBW7 activator: activators of human E3 ligase FBW7. AlphaScreen FBW7–phospho-cyclin E peptide binding, activator screen. normalized activity (activation), % at 26.1 µM. 650,000 tested, 0.13% active. AID 1259310; in the data active means normalized activity above about 1.9%;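 further: purified mutant Fbw7 with reduced substrate affinity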
GPR151 ag: activates the human receptor GPR151; PathHunter beta-arrestin GPR151 cells, luminescence; 650,000 tested, 1% active; Q8TDV0; activation, % at 11.2 µM; in the data active means activation above about 4.9%;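 further: 0% = median of compound wells and 100% = cells with positive control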
Target sequence (Q8TDV0 whole entry, looked up): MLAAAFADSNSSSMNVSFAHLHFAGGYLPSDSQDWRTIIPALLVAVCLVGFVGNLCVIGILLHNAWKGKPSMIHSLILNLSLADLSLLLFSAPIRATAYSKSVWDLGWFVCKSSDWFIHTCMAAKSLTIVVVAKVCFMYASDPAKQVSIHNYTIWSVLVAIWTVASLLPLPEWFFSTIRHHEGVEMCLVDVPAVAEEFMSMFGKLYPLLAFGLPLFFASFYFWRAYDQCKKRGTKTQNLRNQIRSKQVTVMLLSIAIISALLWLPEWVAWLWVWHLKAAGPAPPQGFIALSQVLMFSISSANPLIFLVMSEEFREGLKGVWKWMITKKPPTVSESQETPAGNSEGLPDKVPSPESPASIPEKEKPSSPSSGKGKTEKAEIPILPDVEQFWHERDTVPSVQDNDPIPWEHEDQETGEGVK
MITF inh: inhibitors of human MITF; AlphaScreen MITF homodimerization, bead proximity signal; inhibition, % at 2.6 µM; 650,000 tested, 0.91% active; in the data active means inhibition above about 50%;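 further: 0% = vehicle wells with protein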
MITF inh conf: confirmation of human MITF inhibitors. shares compounds with MITF inh. AlphaScreen MITF homodimerization, biotin/His-MITF beads. inhibition, % at 2.6 µM. 4,700 tested, 16% active;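 active means inhibition above a cutoff derived from the DMSO control wells, cut at about 28% in these data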;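 further: 0% = MITF dimer wells with DMSO only; inhibitors lower the bead chemiluminescence by keeping MITF from dimerizing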
AS interf DR: AlphaScreen optical interference, dose response counter-screen | shares compounds with MITF inh | AlphaScreen optical interference counterscreen, cell-free | IC50, µM | 480 tested, 6% active | AID 1259373; call rule not given here
AS interf ctr: optically interferes with AlphaScreen signal; inhibition, % at 2.6 µM; 4,700 tested, 7.6% active; AID 1259376; LysRS AlphaScreen counterscreen, signal interference, triplicate; shares compounds with MITF inh;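 active means inhibition above a cutoff derived from the DMSO control wells, cut at about 30% in these data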
The depositor's hits bear a star; x = no result shown. Shown are actives, neighbours in structure and some others; about 3.5% of the full set was active somewhere.

SMILES	TEAD-YAP inh	FBW7 activator	GPR151 ag	MITF inh	MITF inh conf	AS interf ctr	others
Fc1ccc(OCCN2CCNCC2)cc1	10	0	2	60*	-11	-4
C/C=C/c1ccc(OCCOCCN(C)C)c(OC)c1	1	0	-1	70*	-2	10
CC1CCCCC1N1CCN(Cc2ccco2)CC1 (stereo not given)	5	0	-1	69*	-3	5
Cc1cccc(CC(=O)N2CCC(Cn3ccnc3)CC2)c1	1	1	1	17	x	x
C=CCOC(=O)CCC(=O)Nc1ccc(C)cc1	-1	0	1	-1	x	x
COc1ccc(Nc2nnc(-c3ccc(C)c(S(=O)(=O)NCc4ccccn4)c3)c3ccccc23)cc1C(N)=O	3	0	-1	13	x	x
OC[C@H]1OC([S-])[C@H](O)[C@@H](O)[C@@H]1O.[Au+] (stereo not given in full)	15	0	0	86*	73*	0	AS interf DR=>6.5
N/C(=N\OC(=O)c1ccccc1Cl)c1ncon1	20	0	0	5	x	x
COc1ccc(C)cc1NC(=O)C(NCC(O)c1ccccc1)c1ccccc1 (stereo not given)	-5	0	4	84*	30*	29	AS interf DR=>7
O=C(NC(c1ccccc1)c1ccccc1)N1CCC(Cn2cnc3ccccc32)CC1	3	0	0	56*	5	12
Cc1cc(C)c(S(=O)(=O)Nc2ccc(F)cc2)cc1C	-1	0	0	10	x	x
Cc1ccc(S(=O)(=O)Nc2cc(SCC(=O)O)c(O)c3ccccc23)c(C)c1	-19	0	-1	12	x	x
CCc1ccc(-n2c(C)cc(/C=C(/C#N)C(=O)N3CCOCC3)c2C)cc1	-66	0	-1	7	x	x
COc1cc2nc(N3CCOCC3)nc(NCc3nc4ccccc4[nH]3)c2cc1OC	-13	0	0	-2	x	x
COC(=O)c1ccc2c(=O)n(CCc3ccc(OC)c(OC)c3)c(SCC(=O)Nc3ccc(C)cc3)nc2c1	0	0	-1	1	x	x
O=C(Cn1nc2ccccc2n1)N/N=C/c1ccccc1F	2	0	0	54*	16	-7
CCOc1ccc(N2C(=O)CSC2c2ccccc2)cc1 (stereo not given)	-8	0	0	1	x	x
O=C(CC(NCc1ccccn1)C(=O)O)Nc1ccccc1Cl (stereo not given)	-2	0	0	104*	89*	100*
CCC(=O)Nc1ccccc1C(=O)OCC(=O)c1cccc([N+](=O)[O-])c1	-3	0	0	56*	-1	-7
Cc1cccc(C)c1OCCCCN1CCNCC1	7	0	1	64*	5	2
CCOC(=O)N1CCN(C(=O)C2CCN(Cc3ccccc3OC)CC2)CC1	-4	0	-1	54*	2	17
O=C(Nc1ccc(Br)cc1)Nc1cccc(Cl)c1	-30	1	0	57*	1	6
O=C(Nc1cccc(O)c1)/C(=C/c1ccc([N+](=O)[O-])cc1)NC(=O)c1ccccc1	6	0	0	52*	-9	-2
COc1ccccc1-n1c(SCC(=O)Nc2ccc(F)cc2)nnc1-c1ccncc1	5	0	1	-9	x	x
O=C(O)CC(NC(=O)C12CC3CC(CC(C3)C1)C2)c1ccc(Cl)cc1 (stereo not given)	12	0	2	1	x	x
SMILES	TEAD-YAP inh	FBW7 activator	GPR151 ag	MITF inh	MITF inh conf	AS interf ctr	others
CCc1ccc(CN2CCN(Cc3ccc(OC)c(OCc4ccccc4)c3)CC2)cc1	-1	0	-1	74*	3	1
CCOc1ccc(CN2CCN(Cc3cccc([N+](=O)[O-])c3)CC2)cc1	13	0	1	60*	14	21
CC1(C)CC(=O)C2=C(C1)NC(=O)CC2c1ccc(C(C)(C)C)cc1 (stereo not given)	8	0	0	70*	-5	-1
Cc1ccc(-n2c(C)cc(C(=O)C(=O)Nc3nncs3)c2C)cc1C	-26	0	-1	0	x	x
Oc1ccc(N2CCN(CC(O)COCc3ccccc3Cl)CC2)cc1 (stereo not given)	-3	0	0	56*	6	23
Cc1cccc(NC(=O)/C(C#N)=C\c2ccccc2O)c1	-51	0	0	11	x	x
CCOC(=O)C1=C(C)NC2=C(C(=O)CCC2)C1c1cc2c(cc1[N+](=O)[O-])OCO2 (stereo not given)	23	0	-1	8	x	x
CC(=O)Nc1ccc2c3c(cccc13)C(=O)N(C)C2=O	-3	0	1	5	x	x
O=C1NC(=Nc2ccc(O)cc2)S/C1=C/c1ccccc1	2	0	-1	18	x	x
Cn1c(=O)c2c(SCC(=O)O)nc(-c3ccco3)nc2n(C)c1=O	-13	0	0	-14	x	x
Cn1c(=O)c2c(SCC(=O)c3ccccc3)nc(-c3ccccc3F)nc2n(C)c1=O	-9	0	1	1	x	x
COc1cc(C(=O)N2CCN(Cc3cccnc3)CC2)cc(OC)c1OC	-3	1	0	54*	2	0
O=c1[nH]c2nonc2nc1Nc1ccc(Cl)cc1	-5	0	0	-10	x	x
COc1cccc(C(=O)N2CCC3(CC2)CC3C(=O)NCCCc2ccccc2)c1OC (stereo not given)	-1	1	0	73*	-3	-3
COc1cccc(CN2CCN(Cc3cccc(F)c3)CC2)c1OC	-5	0	-1	66*	14	21
O=S1(=O)CCC(N2COc3c(cc(Cl)c4cccnc34)C2)C1 (stereo not given)	14	-1	0	55*	39*	91*
O=C(COc1cccc(Br)c1)OCCN1C(=O)c2ccccc2C1=O	-5	0	1	-3	x	x
CCOc1cc(CN2CCN(C3CC4CCC3C4)CC2)ccc1OC (stereo not given)	6	0	0	69*	-20	-2
COc1cc(-c2cccc3cnc(Nc4ccc(-n5cnc(C)n5)cc4)nc23)ccn1	14	0	1	28	x	x
O=C1N[C@@H](Cc2ccccc2)C(=O)N2CCN(C(=O)NC3CCCCC3)C[C@H]12	13	0	1	76*	69*	-3	AS interf DR=>6.5
O=C(c1ccccc1F)N1CCN(Cc2cccc(F)c2)CC1	-6	0	1	54*	-3	4
CN(C)C1=C(Nc2ccc(Cl)c(Cl)c2)C(=O)c2ccccc2C1=O	-3	0	-1	12	x	x
CCOC(=O)C1=C(C)N=c2s/c(=C/c3ccco3)c(=O)n2C1c1ccc(C(C)(C)C)cc1 (stereo not given)	8	0	-2	11	x	x
O=S(=O)(NCC(c1cccs1)S(=O)(=O)c1ccc(Cl)cc1)c1cccs1 (stereo not given)	6	1	0	73*	18	3
O=C(NC1CC1)c1ccnc(Cl)c1	0	0	0	-3	x	x
O=C(NCc1ncc(C(F)(F)F)cc1Cl)c1cnc2sc3ccccc3n2c1=O	7	1	-1	14	x	x
Cc1ccc(-c2ncn(-c3ccc(Nc4cc(-n5cnc(Nc6ccccc6)n5)c(F)cn4)cc3)n2)cn1	-4	0	-1	91*	52*	-10	AS interf DR=>6.5

High-throughput results (PubChem)
